{
  "source": "ChEMBL document CHEMBL3988442",
  "about": "“University of Dundee, Small-Polar-MMV Screening Library” (2021)",
  "note": "Out of some 48,000 compounds screened, about 13,000 (27%) showed an effect of 50% or more. Some of the results follow.",
  "data": [
    {"system": "Wolbachia pipientis", "test": "Anti-Wolbachia Cell-Based Screen", "format": "functional", "design": "scale not given: in the data most compounds retested in dose-response had high values", "conditions": "5 µM", "units": {"Percent Effect": "%"}, "values": [
      {"smiles": "CNc1cc(C2CCCN2Cc2ccccc2OCC(=O)O)ccn1", "note": "(centres undefined)", "Percent Effect": -5.445},
      {"smiles": "O=C1CC(Nc2ccc3nccnc3n2)CN1c1ccccc1", "note": "(centres undefined)", "Percent Effect": -12.7},
      {"smiles": "Cc1nnc2n1CC(CNCc1nc(-c3cccs3)no1)CC2", "note": "(centres undefined)", "Percent Effect": -7.356},
      {"smiles": "c1ccc2oc(CCCN3CCCCC3Cn3cncn3)nc2c1", "note": "(centres undefined)", "Percent Effect": 92.19},
      {"smiles": "COc1ccc(C(=O)N2CCC(Nc3ccc(C)nn3)CC2)c(F)c1", "Percent Effect": -2.664},
      {"smiles": "O=C(C1CC1)N1CCC(c2nc(O)c3c(n2)CN(C2CCCC2)CC3)C1", "note": "(centres undefined)", "Percent Effect": 78.69},
      {"smiles": "Cc1nc(CNc2nc(-c3ccco3)nc3c2CCNCC3)n[nH]1", "Percent Effect": 7.543},
      {"smiles": "O=C(c1ccc(-n2cnnn2)cc1)N1CCCC(n2ccnc2)C1", "note": "(centres undefined)", "Percent Effect": 90.08},
      {"smiles": "COc1coc(CN2CCCC(CCc3ccc(F)cc3)C2)cc1=O", "note": "(centres undefined)", "Percent Effect": 20.93},
      {"smiles": "COC[C@]1(O)CCN(C(=O)c2ccc(CN(C)C)o2)CC1(C)C", "Percent Effect": -8.345},
      {"smiles": "OCCN1CCc2[nH]nc(C(c3ccccc3)c3ccccc3)c2C1", "Percent Effect": 13.32},
      {"smiles": "COc1ccc(CN(CCC#N)CCN2CCOCC2)c(OC)c1", "Percent Effect": 118.6},
      {"smiles": "CCc1n[nH]c(C2CN(C(=O)Cn3ccccc3=O)CCO2)n1", "note": "(centres undefined)", "Percent Effect": 10.71},
      {"smiles": "COCCN(Cc1ccccn1)C(=O)c1ccc(=O)n(C)c1", "Percent Effect": 4.944},
      {"smiles": "Cc1cc(NC(=O)N2CCC[C@@H]2CO)nn1-c1ccccc1Cl", "Percent Effect": -2.328},
      {"smiles": "Cc1cnccc1N1CCCN(C(=O)CCc2n[nH]c(C)c2C)CC1", "Percent Effect": -9.911},
      {"smiles": "CC1=N[C@@]2(CC[C@@H]3CN(S(C)(=O)=O)C[C@@H]32)C(=O)N1CC(C)C", "Percent Effect": -10.09},
      {"smiles": "Cc1ccc(-n2nnc(C(=O)NCC3CCCCC3)n2)cc1", "Percent Effect": 3.646},
      {"smiles": "Cc1ccc(CN2CC(C(=O)Nc3ccccc3)C3(CCOCC3)C2)o1.O=C(O)C(F)(F)F", "note": "(centres undefined)", "Percent Effect": 17.76},
      {"smiles": "O=C(c1ccc(F)cc1)N1CCOC(c2nc(-c3ncccn3)no2)C1", "note": "(centres undefined)", "Percent Effect": 124.8},
      {"smiles": "CCOc1cccc(CNc2cncc(-n3cccn3)n2)c1", "Percent Effect": 10.28},
      {"smiles": "COCCN1CCC(CNC(=O)C2(C#N)CCCC2)CC1", "Percent Effect": -6.048},
      {"smiles": "COCCN1CCC(CNC(=O)C2(c3cc(C)cc(C)c3)CCC2)C1", "note": "(centres undefined)", "Percent Effect": 8.369},
      {"smiles": "CCc1ncc(C(=O)N2CC(Oc3ccccc3Cl)C2)cn1", "Percent Effect": 4.007},
      {"smiles": "Cc1ccc(-c2cc(CNC(=O)N3CCC(CO)CC3)on2)cc1", "Percent Effect": 6.064},
      {"smiles": "O=C(Nc1ccc(Cl)cn1)c1cncc(C2CCNCC2)n1", "Percent Effect": 119.3},
      {"smiles": "NS(=O)(=O)CCNC(=O)C1(c2ccc(Br)cc2)CC1", "Percent Effect": -1.628},
      {"smiles": "O=C1CCCN1CCN1CCCC(c2ccn[nH]2)C1", "note": "(centres undefined)", "Percent Effect": 1.781},
      {"smiles": "CCS(=O)(=O)N1CCC2(CN(C(=O)c3cn(C)cn3)C2)C1", "Percent Effect": -4.508},
      {"smiles": "CC(C)c1nccn1C1CCCN(C(=O)c2ccc(=O)n(C)n2)C1", "note": "(centres undefined)", "Percent Effect": 4.106},
      {"smiles": "CC(=O)N1CCCC1c1ccc(Br)cn1", "note": "(centres undefined)", "Percent Effect": 103.5},
      {"smiles": "COCCc1noc(CN2CCN(CC(O)c3ccccc3)CC2)n1", "note": "(centres undefined)", "Percent Effect": 5.305},
      {"smiles": "CC(C(=O)N1CCCN(c2ncccc2C#N)CC1)n1cccn1", "note": "(centres undefined)", "Percent Effect": 0.5745},
      {"smiles": "CCN(CC)S(=O)(=O)N(C)Cc1ccc2c(c1)OCCO2", "Percent Effect": 104.5},
      {"smiles": "O=C(Cn1cccnc1=O)NCCc1ccc2c(c1)OCCO2", "Percent Effect": 1.93},
      {"smiles": "O=S(=O)(C1CC1)N1CCO[C@@H]2CN(Cc3ccco3)C[C@@H]2C1", "Percent Effect": 3.474},
      {"smiles": "COc1ccc(CN2CCC(c3nnc(-c4scnc4C)o3)CC2)cc1", "Percent Effect": 115.7},
      {"smiles": "CCOc1cccc(CNC2CCCN(Cc3noc(C)n3)C2)c1", "note": "(centres undefined)", "Percent Effect": 100.5},
      {"smiles": "Cc1c(C2CCCN(C(=O)c3cccnc3)C2)n2c(nc1=O)CCC2", "note": "(centres undefined)", "Percent Effect": 104.3}
    ]}
  ]
}
